Experimental data published in ChEMBL document CHEMBL4513216, “Probing the Open Global Health Chemical Diversity Library for Multistage-Active Starting Points for Next-Generation Antimalarials” (ACS Infect Dis, 2020).
The campaign covered roughly 69,000 compounds. About 8,600 (12%) showed an effect of 50% or more. This is one part of a sample in which strong results are shown more often than they occur.

Each compound was assayed on Plasmodium berghei (assay: Screen against P. berghei liver stage (PbLuc), transformed with Luciferase, at 10uM). Details: tested at 10 uM.
Assay type: functional, HepG2

SMILES	INHIBITION [%]
CN(C)CCOCc1cncc2c1CCN(C(=O)C1CCOCC1)C2	55.4
Cc1cnn(CC2CCCN2CC(=O)N(C)Cc2ccsc2)c1 (stereo unspecified)	34.5
O=C(Nc1ccccc1F)C1=NN(c2ccccc2)C(=O)CN1	-73.1
Cn1cc(C2=CCN(CCCC(=O)Nc3ccc(C#N)cc3)CC2)cn1	50.4
CN(C)C(=O)N1CCC2(CCCN(c3ncccn3)C2)C1 (stereo unspecified)	11.5
O=C(C1CCCC1)N1CC2(CCN(C3COC3)CC2)Cc2ccccc21	53.2
CNC(=O)Cc1nc(CNc2ccc(SC)c(F)c2)cs1	80.7
CN(C(=O)C1CCN(Cc2cnc3ccccn23)CC1)c1ccccc1	58.2
CCC(C)(N)c1nc(=O)c(C(C)C)c(C)[nH]1 (stereo unspecified)	24.8
CC(=O)N1CCCC2(C1)CN(C(=O)c1ccncc1)CCO2 (stereo unspecified)	27.6
COc1c(CNCc2ccc(C(=O)NC3CC3)cc2)c(C)nn1C	13.5
Cn1ccnc1CNC(=O)c1ccnc(C2CCNCC2)c1	-12.4
O=C1CC(NS(=O)(=O)NCc2ccccc2)CN1c1ccccc1Cl (stereo unspecified)	55
COc1ccccc1OC1CN(c2ccncc2)C1	38.8
COc1cccc(COCC(=O)N2CCCC(n3cncn3)C2)c1 (stereo unspecified)	-24.2
CCOC(=O)NCCNC(=O)c1cc2ccccc2nc1N1CCCC1	-7.36
CC(C)c1nc(-c2ccnc(N3CCNCC3)n2)no1	18.2
c1cc(CN2CCO[C@H]3[C@H](OCC4CCCC4)CC[C@@H]32)ccn1	62.6
O=C(NCCc1cccs1)[C@H]1CO[C@H]2CCNC[C@H]2C1	39.8
O=c1oc(-c2ccc(F)cc2)nn1CN1CCN(CC2CC2)CC1	30.6
Cc1nc(C2CCCCN2C(=O)c2ccccc2)ncc1C(=O)N(C)C (stereo unspecified)	28.4
CCSc1ccc(C(C)NC(=O)CNS(C)(=O)=O)cc1 (stereo unspecified)	51.7
CCCN1CCN(Cc2cccc(OC(C)C)c2)[C@H]2CS(=O)(=O)C[C@H]21	40.1
Clc1cccc(C(CNc2ncccn2)N2CCOCC2)c1 (stereo unspecified)	-14.5
CC(=O)N1CCc2nnc(C3CCCN3CC3CCCCC3)n2CC1 (stereo unspecified)	-5.71
Cc1cc(C)c(CNC(=O)NCCNc2ncccn2)c(=O)[nH]1	25.7

SMILES	INHIBITION [%]
CN1CCC(c2cccc(Cc3ccc(F)cc3)n2)CC1	35.8
CC(=O)N(C)c1nc(CN2CCCC2Cn2nc(C)cc2C)cs1 (stereo unspecified)	-14.7
COc1ccccc1C1=NOC(CC2(C(=O)O)CCOCC2)C1 (stereo unspecified)	29.2
CS(=O)(=O)N1C[C@H]2CC[C@@H](C1)N(Cc1ccsc1)C2	10.2
Cc1cnc(N2CC[C@@]3(O)CCCC[C@H]3C2)nc1-c1ccnn1C	30.4
Cc1nc(C(=O)NCc2ccc(N3CCNC(=O)C3)c(F)c2)cs1	-11.7
CO[C@H]1CCN(Cc2cnn(C)c2)[C@@H]2CN(Cc3ccncc3)C[C@H]12	7.31
CC(=O)Nc1nc(CN2CCOC(Cn3cccn3)C2)cs1 (stereo unspecified)	31.3
Cc1noc(C(C)C)c1C(=O)NCc1cccc(CN(C)C)c1	51.1
CS(=O)(=O)N1CCC2(CC1)COC(COc1cccnc1)C2 (stereo unspecified)	-52.3
CCCN(Cc1nc(-c2ccoc2)oc1C)CC1CCCO1 (stereo unspecified)	-13.1
CC(Cn1cccn1)NC(=O)NCc1cccnc1OC(C)C (stereo unspecified)	11.2
CC(C)C(CNC(=O)CCn1cncn1)N1CCc2ccccc2C1 (stereo unspecified)	60.5
Cc1nc(CCC(=O)NC2CCC2)cc(C2CCNCC2)n1	33.5
CN(C)C(=O)C1CCC2(CCN(C(=O)Nc3cccc(F)c3)CC2)O1 (stereo unspecified)	18.6
Cc1cc(C)n(-c2cncc(NCCNS(C)(=O)=O)n2)n1	29
c1csc(-c2noc(CCCN3CCCC3Cn3cncn3)n2)c1 (stereo unspecified)	-9.76
COc1ccccc1N1CCN(c2nc(N)nc3[nH]cnc23)CC1	20.6
c1cnnc(N2CCCC(NCc3nc(C4CC4)no3)C2)c1 (stereo unspecified)	58.5
Cc1noc(C)c1CN1CC[C@H]2[C@@H]1CCC(=O)N2CC1CCOCC1	6.67
CC(C)C[C@H](N)COc1cccc(F)c1Oc1ccc(Cl)cc1	87.9
c1ccc(-c2cccc(-c3ccn(CCN4CCCCC4)n3)c2)nc1	48.4
CCCN(C(=O)COC)c1nc2c(s1)CCc1c-2cnn1C	5.13
Cc1cc(S(=O)(=O)N2C[C@H](C3CC3)[C@@H](N)C2)c(C)s1	1.71
COCCNC(=O)c1cc(S(=O)(=O)N2CCCC2)cs1	10.3
O=C(c1cccnc1)N1CCC2(CC1)CN(c1ccccn1)CCO2	-13.2

SMILES	INHIBITION [%]
COCCOCC(=O)Nc1ccc(C)cc1Cl	-71.6
Cc1cc(NC(=O)CN2CCc3cncnc3C2)no1	16.8
COCCN1CCn2c(nc3cc(C(=O)NC(C)C)ccc32)C1	19.3
Cc1ccc(Cl)cc1N1CCC(CNC(=O)Cn2cccn2)C1 (stereo unspecified)	10.083
Cn1ccc(C(=O)N2CCCCC23CC(=O)N(Cc2ccccc2)C3)n1 (stereo unspecified)	-52.9
COCCN1CCC(NCc2c(F)cccc2F)C1 (stereo unspecified)	25.4
Cc1ccsc1CN(CCCO)Cc1nc2ccccc2[nH]1	23.2
CC(C)(C)C(=O)NCCc1cc(N2CCOCC2)nc(NC2CC2)n1	30.15
COc1c(CNCCNC(=O)c2cccs2)c(C)nn1C	-79.3
CCCOc1cc(C)ccc1NC(=O)N(C)C	24.2
Cn1cc(-c2ncnc3c2CCN(C(=O)c2cscn2)CC3)cn1	14.6
O=C(c1cc(-c2cccnc2)[nH]n1)N1CCCC(Cc2ccccn2)C1 (stereo unspecified)	-12.76
CCN(Cc1cccc(-c2ccncc2)c1)S(N)(=O)=O	11.7
CCCc1noc(CCC(=O)N2CCCC2c2ccc(OC)cc2)n1 (stereo unspecified)	0.914
O=C(Cn1ncc2c(c1=O)CCCCC2)Nc1cccc2[nH]ccc12	36.1
CC(=O)NC1CCCN(c2ccc(C#N)cc2C(F)(F)F)C1 (stereo unspecified)	-17.9
Cc1ccc(NC2CCN(C(=O)c3c(C)nn(C)c3Cl)CC2)nn1	1.45
c1cnc(N2CCCC3(CCN(CC4CC4)C3)C2)nc1 (stereo unspecified)	43.9
Cc1cccnc1NC(=O)N(CCO)Cc1ccsc1	-6.75
CC1(c2ccc(Br)cc2)CC(=O)N(CC(N)=O)C1=O (stereo unspecified)	51.8
CCn1c(Cn2cncn2)nnc1C1CCN(Cc2cccnc2)CC1	-50.8
CCCn1nc2c(cc1=O)CN(c1ncnc3sccc13)CC2	96.2
Cc1ccccc1CN1C[C@@H](C(=O)N2CCCCO2)C[C@H]2OCC[C@H]21	42.7
CC(C)N1CCCn2c(nc(CNC(=O)c3nccn3C)cc2=O)C1	71.6
